In the library only some 18% were active in any assay of this set; here they are far more common.
DT40 TDP1 CPT = DT40-hTDP1 cell growth loss with CPT; Potency, µM (top dose mostly 46.2 µM), inactives show top-dose activity change, negative = growth inhibition, most hits filed as inhibitors; chicken DT40 Tdp1-/-;hTDP1 cells + 20 nM CPT, ATP luminescence, 48 h; 420,000 tested, 12% active; also: nearly all actives have a fitted effect of over 55% in size
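Chicken DT40 Tdp1-/- cells stably complemented with human TDP1 were seeded at 400 cells/well in medium containing 20 nM camptothecin, exposed to pin-transferred compounds, and grown at 37 °C for at least 48 hr. Viability was read as ATP luminescence.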
KAT2A inh = GCN5L2 (KAT2A) acetyltransferase inhibition. Potency, µM (doses to about 58.9 µM), for the others: at the top dose activity change, negative = inhibition, most hits filed as inhibitors. 390,000 tested, 0.21% active. GCN5L2 HAT assay, ThioGlo1 CoA-SH fluorescence
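Preincubate 20nM GCN5L2 with compound 15 min, RT → add 50uM ThioGlo1 + 75uM H3(1-25) + 70uM acetyl-CoA → read fluorescence 0 and 20 min. Primary qHTS; fluorescent artifacts likely.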
PLK1 PBD inh = inhibitors of human PLK1 polo-box domain binding; P53350; Plk1 PBD binding of FITC phosphopeptide, fluorescence polarization; Potency, µM, without a hit: max response, negative = inhibition, usual class: inhibitors; 360,000 tested, 2.8% active; AID 720504; also: series mostly up to about 57 µM; nearly all actives have a fitted effect of over 65% in size
TDP1 inh = inhibitors of human tyrosyl-DNA phosphodiesterase TDP1. Q9NUW8. recombinant TDP1, AlphaScreen DNA substrate cleavage. Potency, µM (titrated, usually from 130 µM), without a hit: top-dose activity change, negative = inhibition, most hits filed as inhibitors. 350,000 tested, 0.28% active. AID 485290; also: nearly all actives have a fitted effect of over 40% in size
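E. coli-derived human Tdp1, 1 nM final. Cpd preinc 15 min RT; substrate 15 nM final, 5 min RT; AS bead mix 10 ug/ml final, 10 min RT. Signal loss = tyrosine-FITC cleavage. No-enzyme wells = max signal.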
DT40 TDP1 no CPT = qHTS for Inhibitors of human tyrosyl-DNA phosphodiesterase 1 (TDP1): qHTS in cells in absence of CPT; DT40 Tdp1-/- hTDP1 cells, no CPT, ATP luminescence, 48 h; Potency, µM (top dose mostly 46.2 µM), for inactives: at the highest dose activity change, negative = growth inhibition, actives largely listed as inhibitors; 420,000 tested, 15% active; AID 686978, 2013; also: nearly all actives have a fitted effect of over 55% in size
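Cells were dispensed at 400 per well, compounds added by pin tool, plates incubated ≥48 hr at 37 °C, then CellTiter-Glo added for 30 min at room temperature before luminescence reading. Line: DT40 Tdp1-/- complemented with hTDP1; camptothecin omitted.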
VDR inhibitor = blocks the human vitamin D receptor; 400,000 tested, 0.93% active; AID 504847; VDR-SRC2-3 peptide fluorescence polarization, 2 h; P11473; Potency, µM, for the others: max response, negative = inhibition, usual class: inhibitors
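Fluorescence polarization assay measuring small-molecule disruption of VDR binding to the coregulator peptide SRC2-3. Compounds were pin-transferred (23 nl) into the reagent mix and incubated 2 h at room temperature before reading.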
* = called active by the depositor; ? = inconclusive; nt = no result shown; [ ] = remark or other dose. Calls follow the shape of the dose curve; as a rule, active = well fitted curve in the direction sought with a large enough effect; inconclusive = small, poorly fitted or top-dose-only effect, or another doubt; inactive = no such curve, though single readings can be large; an effect the other way counts as inactive or inconclusive. % is scaled to controls: 0 for no effect and ±100 for the full control effect; potency is read from the fitted curve at half-maximal effect.

SMILES	DT40 TDP1 CPT	KAT2A inh	PLK1 PBD inh	TDP1 inh	DT40 TDP1 no CPT	VDR inhibitor
C=C1C2CC[C@@]3(C)C(c4ccoc4)OC(=O)C[C@@]13OC1CC(OC(C)=O)C(C)(C)C(CC(=O)OC)[C@@]12C (some centres undefined)	13µM*	-6.6%	nt	14.1%[56.1 µM]	11.6µM*	-11.5%
Cc1cc(Cl)ccc1OCC(=O)N1CCC(c2nc3ccccc3o2)CC1	?	-12.3%	nt	-1.6%	16.4µM*	0.6%
NC(=O)CC(NC(=O)Cc1ccc(Br)cc1)c1ccc(NCc2ccc(F)c(F)c2)c([N+](=O)[O-])c1 (centres undefined)	16.4µM*	1.7%	0.4%	5.0%	?	-9.9%
C=CCN(CC=C)C(=O)C(=O)c1cc(C)n(-c2ccc([N+](=O)[O-])cc2)c1C	?	-11.5%	1.8%	5.9%	14.6µM*	-11.3%
CN(C)c1ccc(-c2nccc(NCc3ccccc3)n2)cc1	?	-9.9%	nt	8.5%[56.1 µM]	16.4µM*	1.7%
O=C(Nc1ccc(S(=O)(=O)N2CCCCC2)cc1)c1cccnc1Cl	?	-24.8%	1.8%	-4.8%	?	-17.5%
Cc1nn(-c2ccc(Cl)cc2)c(Cl)c1/C=N/NC(=O)c1ccc(NS(=O)(=O)c2cccs2)cc1	18.4µM*	nt	23.8µM*	nt	18.4µM*	?
Cc1cccc(C(=O)NC(C(=O)Nc2nc(-c3ccccn3)cs2)C(C)C)c1 (centres undefined)	13µM*	0.9%	-9.2%	2.5%	11.6µM*	-10.1%
COC(=O)C1(Cc2cc(-c3cccnc3)no2)CCN(C(=O)OC(C)(C)C)CC1	?	4.4%	1.4%	nt	?	4.6%
CC(=O)Oc1ccc(-c2csc(Nc3ccccn3)n2)cc1	16.4µM*	nt	-13.3%	nt	7.31µM*	nt
COc1ccccc1-c1sc2ccccc2c1-c1ccc2c(c1)OCO2	23.1µM*	-22.6%	-9.3%	nt	?	1.7%
CCN(CC)C(=O)C1CCN(S(=O)(=O)c2ccc3oc4ccccc4c3c2)CC1	20.6µM*	-7.4%	-3.7%	1.0%	16.4µM*	-5.7%
COc1ccc(-c2noc(CC(=O)N(C)c3cccc(C)c3)n2)cc1	?	-9.3%	nt	0.0%	?	10.9%
O=C1C=C(c2ccc3ncccc3c2)C[C@@H](c2ccc(Cl)cc2)C1	23.1µM*	-8.0%	1.8%	3.5%	?	-0.7%
Cc1cccc(CNc2ccnc(-c3ccccc3C(F)(F)F)n2)c1	18.4µM*	-12.7%	nt	nt	?	-2.2%
CC(C)C(=O)NC(CC(=O)O)c1ccccc1 (centres undefined)	-0.8%	-0.2%	-4.3%	1.4%	4.5%	2.6%
Cc1ccc(C(C)C)cc1OCC(=O)NCCCn1ccnc1	?	0.3%	-5.6%	0.6%	23.1µM*	21.8%
O=C(NCCN1CCCCC1)Nc1ccc(Cl)cc1	29.3%	1.7%	-14.0%	nt	-2.4%	-16.6%
Cc1ccc(C(=O)NCCCNC(=O)COc2ccc(C)c(C)c2)cn1	9.8%	-0.6%	-8.8%	5.6%	-13.2%	-6.1%
COc1ccc(/C=C/C(=O)Nc2cccnc2Cl)cc1	-12.5%	4.3%	-1.1%	nt	-6.8%	-5.4%
CC(=O)N1CCN(S(=O)(=O)c2cccc(C(=O)N(Cc3ccccc3)c3cccc(C)c3)c2)CC1	?	2.9%	-8.2%	-6.6%[0.505 µM]	?	-4.8%
CC(=O)c1ccc(NS(=O)(=O)c2c(C)cc(C)cc2C)cc1	-6.2%	-3.2%	-12.2%	2.4%	?	-4.4%
Cc1ccccc1-c1cnc2c(c1)C(=O)N([C@H](C)CO)C[C@@H](C)[C@H](CN(C)C(=O)c1ccncc1)O2	5.1%	nt	7.0%	nt	4.7%	nt
COc1ccccc1C(=O)Nc1cccc(C(=O)OCc2cc(=O)n3ccsc3n2)c1	-20.1%	-3.5%	nt	6.2%	-18.8%	8.4%
COc1cccc(CNC(=O)c2ccc3c(c2)c(C)c(C)n3Cc2ccccc2)c1OC	20.6µM*	-6.5%	nt	10.5%	23.1µM*	2.4%
SMILES	DT40 TDP1 CPT	KAT2A inh	PLK1 PBD inh	TDP1 inh	DT40 TDP1 no CPT	VDR inhibitor
COCCNC(=O)C(=O)N/N=C/c1ccccc1C(F)(F)F	2.8%	1.9%	-4.7%	0.7%[56.1 µM]	3.9%	12.1%
COc1cc2c(cc1OC)C(c1cc3cc(OC)c(OC)cc3[nH]c1=O)N(C(=O)C1CC1)CC2 (centres undefined)	-27.3%	-7.4%	-5.6%	-1.2%	-17.9%	-14.9%
CCn1c2ccccc2c2n[nH]c(=S)nc21	-27.8%	18.6%	?	nt	?	-1.4%
CC(C)(C)c1ccc(C(=O)N2CCC(c3nc4ccccc4o3)CC2)cc1	20.6µM*	-4.8%	nt	-1.6%	14.6µM*	-7.3%
CCC(=O)N1CCc2cc(CNC(=O)Cc3ccc(F)cc3)ccc21	-23.7%	3.7%	nt	-1.5%	-26.9%	13.5%
CC(C)C(=O)NC(Nc1cccc2cccnc12)C(Cl)(Cl)Cl (centres undefined)	14.6µM*	-1.1%	-8.7%	5.7%	13µM*	-11.8%
CCC(CO)Oc1cc(NC(=O)c2ccccc2[N+](=O)[O-])c2ncn(C(C)C)c2c1 (centres undefined)	16.4µM*	1.6%	-0.4%	0.7%	?	-17.5%
CCOc1ccc2nc(N3CCCC(C(=O)NCCCN4CCCCC4)C3)sc2c1 (centres undefined)	?	-13.8%	-4.6%	1.5%	?	5.7%
COc1ccc(/C=N/NC(=O)CCn2cnc(-c3ccccc3)c2-c2ccccc2)cc1	1.64µM*	-5.8%	-1.4%	8.2%	0.651µM*	-0.8%
Cc1c(Cl)cccc1-n1nnc(-c2nc(-c3ccc4c(c3)OCO4)no2)c1C	23.1µM*	-7.2%	nt	2.6%	?	4.5%
CNC(=S)N/N=C/c1c(C)nn(-c2ccc(F)cc2)c1Cl	?	-9.5%	-15.1%	0.0%	14.6µM*	-6.6%
O=C(Cc1cccs1)Nc1nc2ccccc2s1	?	-1.6%	-6.4%	3.9%	14.6µM*	8.5%
COc1ccc(C2/C=C\CN(C(=O)C3CC3)CC(=O)N2Cc2ccc(F)cc2)cc1 (centres undefined)	-2.9%	19.2%	-3.2%	4.4%	-18.8%	-10.2%
Cc1ccc(NC(=O)CSC2=NCCN2)cc1	23.1µM*	-0.1%	-9.8%	-2.7%	18.4µM*	-21.1%

Compound activity from PubChem BioAssay.
